Experimental data as given in PubChem BioAssay (Tox21).
“And” between values parts separate entries of the source, which are not always exact repeats. Equal entries are not always repeated. Records with an inconclusive call do not appear. Some compounds were tested as several samples or in several runs, with calls that do not always agree. The source made the active and inactive calls. The call rests on the fitted dose curve; in most records, active means well fitted curve in the direction sought with a large enough effect in the repeat runs; inconclusive means weak or mixed curves; inactive means no such curve, though single readings can be large; an effect the other way counts as inactive or inconclusive.

Experiments:
[1] = qHTS assay to identify small molecule antagonists of the glucocorticoid receptor (GR) signaling pathway - cell viability counter screen (AID 720693); settings: GR-bla HeLa viability, CellTiter-Glo luminescence, 18 h, with 5 nM dexamethasone present; series mostly up to 58.5 µM; further: nearly all actives have a fitted effect of over 55% in size
[2] = qHTS assay for identifying genotoxic compounds that show differential cytotoxicity against isogenic chicken DT40 cell lines with known DNA damage response pathways - wild type cell line (AID 743012); settings: DT40 wild type chicken cells viability, CellTiter-Glo, 40 h; series mostly up to 68.4 µM; further: nearly all actives have a fitted effect of over 60% in size; further: potency means the concentration at half of the fitted maximal effect
Summary of the method: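 Cells (DT40 wild type, 300/well) are treated with DMSO-dissolved compounds after a ~0.5 h pre-incubation and kept 40 h at 37 C/5% CO2. Viability is then measured by CellTiter-Glo luminescence following 30 min at room temperature.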

[3] = qHTS assay for identifying genotoxic compounds that show differential cytotoxicity against isogenic chicken DT40 cell lines with known DNA damage response pathways - Rev3 mutant cell line (AID 743014); settings: chicken DT40 Rev3-/- viability, CellTiter-Glo, 40 h; series mostly up to 68.4 µM; further: nearly all actives have a fitted effect of over 55% in size; further: potency means the concentration at half of the fitted maximal effect
[4] = qHTS assay for identifying genotoxic compounds that show differential cytotoxicity against isogenic chicken DT40 cell lines with known DNA damage response pathways - Rad54/Ku70 mutant cell line (AID 743015); settings: DT40 Rad54/Ku70 mutant viability, CellTiter-Glo, 40 h; series mostly up to 66.8 µM; further: nearly all actives have a fitted effect of over 60% in size; further: potency means the concentration at half of the fitted maximal effect
[5] = qHTS assay to identify small molecule antagonists of the androgen receptor (AR) signaling pathway - cell viability counter screen (AID 743033; further: nearly all actives have a fitted effect of over 45% in size); settings: AR-bla HEK293 viability, CellTiter-Glo luminescence, 16 h; series mostly up to 58.5 µM
[6] = qHTS assay to identify small molecule antagonists of the androgen receptor (AR) signaling pathway using the MDA cell line - cell viability counter screen (AID 743041; further: nearly all actives have a fitted effect of over 45% in size; further: potency means the concentration at half of the fitted maximal effect); settings: MDA-kb2 viability, CellTiter-Fluor, 16 h, cells co-treated with R1881 androgen agonist; series mostly up to 70.3 µM
Summary of the method: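 Cells were plated at 3,000 per well and left 5 h. Compounds in DMSO were then pinned in, followed by R1881. After 16 h at 37C, CellTiter-Fluor fluorescence gave viability.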

[7] = target: Androgen receptor (Homo sapiens) (UniProt P10275); assay: qHTS assay to identify small molecule agonists of the androgen receptor (AR) signaling pathway using the MDA cell line (AID 743040; further: nearly all actives have a fitted effect of over 20% in size); settings: MDA-kb2 AR-luc cells, MMTV luciferase, 16 h; series mostly up to 70.3 µM
Chain of Androgen receptor (Homo sapiens) (P10275 whole entry, looked up): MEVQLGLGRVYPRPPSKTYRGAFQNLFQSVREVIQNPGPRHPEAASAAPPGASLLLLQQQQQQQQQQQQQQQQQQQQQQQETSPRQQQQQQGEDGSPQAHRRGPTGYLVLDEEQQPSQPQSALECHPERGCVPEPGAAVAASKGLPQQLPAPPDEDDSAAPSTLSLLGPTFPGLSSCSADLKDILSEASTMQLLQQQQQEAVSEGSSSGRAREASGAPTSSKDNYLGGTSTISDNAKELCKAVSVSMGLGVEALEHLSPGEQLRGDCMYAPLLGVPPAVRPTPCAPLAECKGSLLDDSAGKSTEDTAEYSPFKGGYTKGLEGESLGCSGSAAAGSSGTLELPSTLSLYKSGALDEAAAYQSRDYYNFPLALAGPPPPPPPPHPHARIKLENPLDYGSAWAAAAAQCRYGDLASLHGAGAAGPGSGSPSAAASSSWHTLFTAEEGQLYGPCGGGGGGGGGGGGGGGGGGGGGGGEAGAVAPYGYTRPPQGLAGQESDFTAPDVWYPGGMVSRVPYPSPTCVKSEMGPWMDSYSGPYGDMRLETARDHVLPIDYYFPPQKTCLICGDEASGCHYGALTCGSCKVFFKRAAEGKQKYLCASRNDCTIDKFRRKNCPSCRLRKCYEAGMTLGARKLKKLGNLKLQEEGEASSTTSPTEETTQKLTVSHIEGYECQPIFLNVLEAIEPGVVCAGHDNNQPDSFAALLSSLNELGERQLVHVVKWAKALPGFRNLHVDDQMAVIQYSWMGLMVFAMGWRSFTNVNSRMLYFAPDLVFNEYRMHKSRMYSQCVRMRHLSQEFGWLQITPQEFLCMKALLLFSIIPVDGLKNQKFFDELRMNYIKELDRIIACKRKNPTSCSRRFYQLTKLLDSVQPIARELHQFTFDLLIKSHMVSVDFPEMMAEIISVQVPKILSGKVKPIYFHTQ
Summary of the method: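 Cells plated, 5 h at 37C/0% CO2; compound or DMSO pinned; 16 h at 37C; ONE-Glo added; luminescence measured after 30 min at room temperature. Reporter line: MDA-kb2 with MMTV-luciferase responsive to AR and GR.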

Measured: Potency

CCCC(=O)OC(=O)CCC
not listed: [7]
inactive: all other assays above

O=C(O)CO
not listed: [7]
inactive: all other assays above

CC(C)C(=O)OCCOc1ccccc1
not listed: [7]
inactive: all other assays above

C1CCCCC1
not listed: [7]
inactive: all other assays above

CCOCCC(=O)OCC
not listed: [7]
inactive: all other assays above

COc1cc(NS(=O)(=O)c2ccc(N)cc2)nc(C)n1
not listed: [7]
inactive: all other assays above

COc1ccc2nc(S(=O)Cc3ncc(C)c(OC)c3C)[nH]c2c1 (centres undefined)
active: [4] 26.6 µM
26.6 µM (active) and inactive: [3]
21.1 µM (active) and inactive: [2]
inactive: [1] | [5] | [6]

O=C1OC[C@H](Cc2cccc(O)c2)[C@H]1Cc1cccc(O)c1
not listed: [7]
inactive: all other assays above

CC(=O)N[C@@H](Cc1ccc(O)cc1)C(=O)O
not listed: [7]
inactive: all other assays above

CN=C(N)NC(=O)Nc1c(C)cccc1C
not listed: [7]
inactive: all other assays above

COc1ccc(-n2nc(C(F)F)cc2-c2ccc(S(C)=O)cc2)cc1 (centres undefined)
active: [2] 61.1 µM | [3] 30.6 µM | [4] 54.5 µM
inactive: [1] | [5] | [6]

O=[N+]([O-])c1ccc2ncccc2c1
not listed: [7]
inactive: all other assays above

CC(C)(O)CCc1ccccc1
not listed: [7]
inactive: all other assays above

O=c1[nH]c2cc(C(F)(F)F)c(N3CCOCC3)cc2n(CP(=O)(O)O)c1=O
not listed: [7]
inactive: all other assays above

O=C(O)CCCc1c[nH]c2ccccc12
not listed: [7]
inactive: all other assays above

C=CCOC(=O)COCCC(C)C
not listed: [7]
inactive: all other assays above

OCC(CO)n1cnc(-c2ccc(F)cc2)c1-c1ccnc(Oc2ccccc2)n1
inactive: [1] | [5] | [6]
active: [2] 68.5 µM | [3] 68.5 µM | [4] 68.5 µM

N[C@@H](Cc1cc(I)c(O)c(I)c1)C(=O)O
not listed: [7]
inactive: all other assays above

O=C(O)c1cccc(Oc2ccccc2)c1
not listed: [7]
inactive: all other assays above

O=P(O)(O)Oc1ccccc1
not listed: [7]
inactive: all other assays above

O=C1NC(=O)c2cccc3cccc1c23
active: [4] 48.6 µM
not listed: [7]
inactive: all other assays above

C=CC(=O)NC(C)C
not listed: [7]
inactive: all other assays above

CCCCCCCCCCCCCOC(=O)CCSCCC(=O)OCCCCCCCCCCCCC
not listed: [7]
inactive: all other assays above

CC[C@H]1OC(=O)[C@H](C)[C@@H](O[C@H]2C[C@@](C)(OC)[C@@H](O)[C@H](C)O2)[C@H](C)[C@@H](O[C@@H]2O[C@H](C)C[C@H](N(C)C)[C@H]2O)[C@](C)(O)C[C@@H](C)CN(C)[C@H](C)[C@@H](O)[C@]1(C)O
inactive: [1] | [5] | [6]
active: [2] 3.76 µM and 2.87 µM | [3] 2.11 µM and 1.81 µM | [4] 3.76 µM and 2.56 µM

CC(C)c1ccc(C#N)cc1
not listed: [7]
inactive: all other assays above

CC(C)c1ccc(C(=O)N=C(N)N)cc1S(C)(=O)=O
not listed: [7]
inactive: all other assays above

CCNc1nc(N)nc(Cl)n1
not listed: [7]
inactive: all other assays above

CC(C)(C)CCCCCCOC(=O)c1ccccc1C(=O)OCCCCCCC(C)(C)C
not listed: [7]
inactive: all other assays above

c1ccc2sc(SSc3nc4ccccc4s3)nc2c1
not listed: [7]
inactive: all other assays above

Cc1c[nH]c2ccccc12
not listed: [7]
inactive: all other assays above

CCCCC(CC)COS(=O)(=O)O (centres undefined)
not listed: [7]
inactive: all other assays above

C/C(C=O)=C\c1ccccc1
not listed: [7]
inactive: all other assays above

Cc1ccc(NC(=O)N(C)C)cc1NC(=O)N(C)C
not listed: [7]
inactive: all other assays above

COC(OC)OC
not listed: [7]
inactive: all other assays above

COC(CC(C)CCCC(C)(C)O)OC (centres undefined)
not listed: [7]
inactive: all other assays above

O=C(Nc1ccc(C(=O)O)c(O)c1)c1ccccc1
not listed: [7]
inactive: all other assays above

CCCCCCCCCCCCCCN(C)C
not listed: [7]
inactive: all other assays above

Cc1ccc(Nc2c(F)cccc2Cl)c(CC(=O)O)c1
not listed: [7]
inactive: all other assays above

O=c1[nH][nH]c(=O)c2cc([N+](=O)[O-])ccc12
not listed: [7]
inactive: all other assays above

CCCCCCCCCCCCCCCC(=O)OCC
not listed: [7]
inactive: all other assays above

CC(CO)(CO)C(=O)O
not listed: [7]
inactive: all other assays above

CC(CN(CCN(CC(C)OCCO)CC(C)OCCO)CC(C)OCCO)OCCO (centres undefined)
active: [2] 18.6 µM | [3] 10.5 µM | [4] 20.9 µM
inactive: [1] | [5] | [6]

CCCCCCOC(=O)CCCCC
not listed: [7]
inactive: all other assays above

CC[C@H]1OC(=O)[C@H](C)[C@@H](O[C@H]2C[C@@](C)(OC)[C@@H](O)[C@H](C)O2)[C@H](C)[C@@H](O[C@@H]2O[C@H](C)C[C@H](N(C)C)[C@H]2O)[C@](C)(O)C[C@@H](C)/C(=N\OCOCCOC)[C@H](C)[C@@H](O)[C@]1(C)O
inactive and 14.3 µM (active): [2] | [4]
inactive: [1] | [5] | [6]
inactive and 8.07 µM (active): [3]

COc1ccc(/C=C/C(=O)c2ccc(OC)cc2OC)cc1
active: [2] 10.6 µM | [3] 16.8 µM | [4] 18.8 µM
inactive: [1] | [5] | [6]

CC(C)N(C)C
not listed: [7]
inactive: all other assays above

O=C1OC(=O)c2c(Br)c(Br)c(Br)c(Br)c21
not listed: [7]
inactive: all other assays above

CN(C)CC/C=C1\c2ccccc2Sc2ccc(Cl)cc21
inactive: [1] | [7]
active: [2] 3.76 µM | [3] 16.8 µM | [4] 10.6 µM | [6] 27.8 µM

Cc1ccc(S(=O)(=O)NC(=O)NC2CCCCC2)cc1
not listed: [7]
inactive: all other assays above

O=C(O)CNC(=O)c1ccccc1I
not listed: [7]
inactive: all other assays above

CC1C(C)(C)C2=C(C(=O)CCC2)C1(C)C (centres undefined)
not listed: [7]
inactive: all other assays above

Cc1ccc(N(CCO)CCO)cc1
not listed: [7]
inactive: all other assays above

Cc1cc([N+](=O)[O-])ccc1N
not listed: [7]
inactive: all other assays above

CCN(CC)CCOc1ccccc1C(=O)CCc1ccccc1
active: [2] 11.9 µM | [3] 26.6 µM | [4] 26.6 µM
inactive: [1] | [6]

CC(=O)C(=O)CC(C)C
inactive: [1] | [2] | [4] | [5]

C=C(C)C(=O)OCCC(F)(F)C(F)(F)C(F)(F)C(F)(F)C(F)(F)C(F)(F)F
inactive: [1] | [2] | [4] | [5]

CC(O)Cn1cnc2c1c(=O)n(C)c(=O)n2C (centres undefined)
not listed: [5] | [7]
inactive: all other assays above

CCN(CC)C(=O)N1CCN(C)CC1
not listed: [5] | [7]
inactive: all other assays above

COC1CCC=CO1 (centres undefined)
not listed: [3] | [7]
inactive: all other assays above

Nc1ccc(S(=O)(=O)NCc2ccccc2)cc1
inactive: [1] | [2] | [4] | [5]

CC1CCc2nccnc21 (centres undefined)
inactive: [1] | [2] | [5] | [6]
active: [4] 54.5 µM

CC(C)C1CCC(C(=O)N[C@H](Cc2ccccc2)C(=O)O)CC1 (some centres undefined)
not listed: [3] | [7]
inactive: all other assays above

CCCCOC(=O)CCCCC(=O)OCCCC
inactive: [1] | [2] | [4] | [5]
